Among all 5,500 compounds or so, about 2,000 (36%) were called active. About 18% were inconclusive and are not listed. Rule as the data show it: active = normalized growth mostly below about 0.91 (no sharp cut-off); inconclusive = no clear call, values can overlap the other calls; inactive = mostly above about 0.92. The list shows a part of the results.
Assay: chemical genetic growth profiling, strain panel (AID 1159580);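 also: tested at 20 µM; growth read once vehicle control cultures reached saturation at 30 °C; 1 = growth at the plate median or of vehicle wells; lower values mean less growth of the strain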
Conditions: growth OD

Measured: normalized growth

Cc1ccccc1N1C(=O)c2cc(S(N)(=O)=O)c(Cl)cc2NC1C (stereo not drawn)
inactive: S. cerevisiae deletion strains, locus YKL009W, strain mrt4, hits give low values 1.01 | S. cerevisiae deletion strains, locus YKL068W, hits give low values 0.982 | S. cerevisiae deletion strains, locus YKL085W, strain MDH1 (second series), hits give low values 1.03 | S. cerevisiae deletion strains, locus YKL085W, strain MDH1, hits give low values 1.03 | S. cerevisiae deletion strains, locus YKL160W, strain elf1, hits give low values 0.969 | S. cerevisiae deletion strains, locus YKL190W, strain CNB1, hits give low values 0.994 | S. cerevisiae deletion strains, locus YKR001C, strain vps1, hits give low values 0.988 | S. cerevisiae deletion strains, locus YKR026C, strain gcn3, hits give low values 0.94 | S. cerevisiae deletion strains, locus YKR091W, strain srl3, hits give low values 0.984 | S. cerevisiae deletion strains, locus YLL001W, strain dnm1, hits give low values 0.969 | S. cerevisiae deletion strains, locus YLL026W, hits give low values 1 | S. cerevisiae deletion strains, locus YLL041C, strain sdh2, hits give low values 0.988 | S. cerevisiae deletion strains, locus YLR027C, strain aat2, hits give low values 0.987 | S. cerevisiae deletion strains, locus YLR039C, strain RIC1, hits give low values 0.974 | S. cerevisiae deletion strains, locus YLR058C, strain SHM2, hits give low values 0.987 | S. cerevisiae deletion strains, locus YLR102C, strain apc9, hits give low values 0.989 | S. cerevisiae deletion strains, locus YLR113W, strain HOG1, hits give low values 0.985 | S. cerevisiae deletion strains, locus YLR221C, strain rsa3, hits give low values 0.986 | S. cerevisiae deletion strains, locus YLR258W, strain gsy2, hits give low values 0.969 | S. cerevisiae deletion strains, locus YLR262C, strain YPT6 (second series), hits give low values 0.96 | S. cerevisiae deletion strains, locus YLR262C, strain YPT6, hits give low values 1.01 | S. cerevisiae deletion strains, locus YLR268W, strain sec22, hits give low values 0.995 | S. cerevisiae deletion strains, locus YLR320W, strain mms22, hits give low values 1.04 | S. cerevisiae deletion strains, locus YLR330W, strain CHS5, hits give low values 0.99 | S. cerevisiae deletion strains, locus YLR342W, strain FKS1 (second series), hits give low values 0.971 | S. cerevisiae deletion strains, locus YLR342W, strain FKS1, hits give low values 0.983 | S. cerevisiae deletion strains, locus YLR357W, strain rsc2, hits give low values 0.949 | S. cerevisiae deletion strains, locus YLR370C, strain arc18, hits give low values 0.98 | S. cerevisiae deletion strains, locus YLR371W, strain rom2, hits give low values 0.993 | S. cerevisiae deletion strains, locus YLR384C, strain iki3, hits give low values 0.961 | S. cerevisiae deletion strains, locus YLR418C, strain cdc73, hits give low values 0.98 | S. cerevisiae deletion strains, locus YML016C, strain PPZ1, hits give low values 0.985 | S. cerevisiae deletion strains, locus YML032C, strain rad52, hits give low values 0.994 | S. cerevisiae deletion strains, locus YML120C, strain ndi1, hits give low values 1 | S. cerevisiae deletion strains, locus YML124C, strain tub3, hits give low values 0.978 | S. cerevisiae deletion strains, locus YMR058W, strain fet3, hits give low values 0.988 | S. cerevisiae deletion strains, locus YMR078C, strain ctf18, hits give low values 0.984 | S. cerevisiae deletion strains, locus YMR125W, strain sto1, hits give low values 0.921 | S. cerevisiae deletion strains, locus YMR129W, hits give low values 0.997 | S. cerevisiae deletion strains, locus YMR205C, strain PFK2, hits give low values 0.982 | S. cerevisiae deletion strains, locus YMR223W, strain ubp8, hits give low values 0.993 | S. cerevisiae deletion strains, locus YMR231W, strain pep5, hits give low values 0.974 | S. cerevisiae deletion strains, locus YMR263W, strain SAP30, hits give low values 1.01 | S. cerevisiae deletion strains, locus YMR307W, strain GAS1, hits give low values 0.888 | S. cerevisiae deletion strains, locus YNL067W, strain RPL9B, hits give low values 1.01 | S. cerevisiae deletion strains, locus YNL071W, strain lat1, hits give low values 1.01 | S. cerevisiae deletion strains, locus YNL128W, strain TEP1, hits give low values 0.97 | S. cerevisiae deletion strains, locus YNL183C, strain NPR1, hits give low values 0.93 | S. cerevisiae deletion strains, locus YNL209W, strain ssb2, hits give low values 0.994 | S. cerevisiae deletion strains, locus YNL233W, strain BNI4, hits give low values 1.01 | S. cerevisiae deletion strains, locus YNL248C, strain rpa49, hits give low values 0.909 | S. cerevisiae deletion strains, locus YNL250W, strain rad50, hits give low values 0.98 | S. cerevisiae deletion strains, locus YNL271C, strain bni1, hits give low values 0.983 | S. cerevisiae deletion strains, locus YNL298W, strain CLA4, hits give low values 0.996 | S. cerevisiae deletion strains, locus YNL307C, strain MCK1, hits give low values 0.996 | S. cerevisiae deletion strains, locus YNL322C, strain KRE1 (second series), hits give low values 0.98 | S. cerevisiae deletion strains, locus YNR049C, strain mso1, hits give low values 0.992 | S. cerevisiae deletion strains, locus YNR052C, strain pop2, hits give low values 0.995 | S. cerevisiae deletion strains, locus YOL006C, strain TOP1, hits give low values 0.997 | S. cerevisiae deletion strains, locus YOL012C, strain htz1 0.785 | S. cerevisiae deletion strains, locus YOL147C, strain pex11, hits give low values 0.987 | S. cerevisiae deletion strains, locus YOR001W, strain rrp6, hits give low values 0.957 | S. cerevisiae deletion strains, locus YOR061W, strain CKA2, hits give low values 0.993 | S. cerevisiae deletion strains, locus YOR069W, strain VPS5, hits give low values 0.986 | S. cerevisiae deletion strains, locus YOR070C, strain gyp1, hits give low values 0.999 | S. cerevisiae deletion strains, locus YOR080W, strain dia2, hits give low values 0.961 | S. cerevisiae deletion strains, locus YOR083W, strain WHI5, hits give low values 0.986 | S. cerevisiae deletion strains, locus YOR106W, strain vam3, hits give low values 0.957 | S. cerevisiae deletion strains, locus YOR136W, strain idh2, hits give low values 0.99 | S. cerevisiae deletion strains, locus YOR144C, strain elg1, hits give low values 0.987 | S. cerevisiae deletion strains, locus YOR184W, strain ser1, hits give low values 1.01 | S. cerevisiae deletion strains, locus YOR231W, strain MKK1, hits give low values 0.974 | S. cerevisiae deletion strains, locus YOR265W, strain rbl2, hits give low values 0.995 | S. cerevisiae deletion strains, locus YOR270C, strain vph1, hits give low values 0.938 | S. cerevisiae deletion strains, locus YOR290C, strain snf2, hits give low values 0.995 | S. cerevisiae deletion strains, locus YOR316C, strain cot1, hits give low values 0.983 | S. cerevisiae deletion strains, locus YPL051W, strain arl3, hits give low values 1.01 | S. cerevisiae deletion strains, locus YPL078C, strain atp4, hits give low values 0.957 | S. cerevisiae deletion strains, locus YPL106C, strain sse1, hits give low values 0.956 | S. cerevisiae deletion strains, locus YPL240C, strain hsp82, hits give low values 0.986 | S. cerevisiae deletion strains, locus YPL241C, strain CIN2, hits give low values 0.992 | S. cerevisiae deletion strains, locus YPL256C, strain CLN2, hits give low values 0.954 | S. cerevisiae deletion strains, locus YPR119W, strain clb2, hits give low values 0.987 | S. cerevisiae deletion strains, locus YPR141C, strain kar3, hits give low values 0.975 | S. cerevisiae deletion strains, locus YPR163C, strain tif3, hits give low values 0.981 | S. cerevisiae deletion strains, locus YPR167C, strain met16, hits give low values 0.992 | S. cerevisiae deletion strains, strain wtn01, hits give low values 0.991 | S. cerevisiae strains, strain wild type, hits give low values 0.943
